Compound activity as filed in PubChem.
Most compounds without a hit are left out; they make up all but 8.7% or so of the library.
Pf growth 48h: P. falciparum growth inhibition at 48 hours (one generation); P. falciparum luciferase growth in erythrocytes, 48 h; Potency, µM (series often up to 28.7 µM), without a hit: top-dose activity change, negative = inhibition, hits mostly inhibitors; hit rate 5.9% among 310,000
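Here the parasites carry a stable luciferase gene and grow inside erythrocytes in Albumax-based RPMI medium with compound for one erythrocytic cycle. Activity is scored as loss of luminescent signal.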
Pf growth 96h: inhibits malaria parasite growth, 96 h | AID 504834 | P. falciparum luciferase reporter growth, 96 h | hit rate 6.9% among 320,000 | Potency, µM (titrated, usually from 28.7 µM), for the others: at the highest dose activity change, negative = inhibition, most hits filed as inhibitors
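Delayed-death screen, second-generation endpoint: infected erythrocytes, 2% hematocrit, 0.05% parasitemia final; 96 hours at 37 C, 5% CO2; luciferase detection reagent; luminescence decrease equals reduced growth.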
AMA1-RON2 inh: inhibitors of Plasmodium falciparum AMA1-RON2 interaction. hit rate 0.2% among 360,000. Potency, µM (top dose mostly 58.2 µM), for inactives: at the highest dose activity change, negative = inhibition, actives largely listed as inhibitors. AlphaScreen AMA1-biotinylated RON2 peptide binding;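 note: 0% = vehicle wells and -100% = peptide control; nearly all actives have a fitted effect of over 45% in size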
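AMA1 (3D7) with his tag at 25 nM final met compounds first, then biotinylated RON2 peptide at 25 nM; detection used donor plus acceptor beads, 10 µg/mL apiece, read by AlphaScreen after 30 min at room temperature.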
VACV Venus inh: inhibitors of vaccinia virus (Venus reporter); Vaccinia virus Venus reporter expression, fluorescence; Potency, µM (series often up to 36.5 µM), for inactives: at the highest dose activity change, negative = inhibition, most hits filed as inhibitors; hit rate 0.46% among 330,000; AID 720580; calls by dose curve; tested in A549 cells; note: nearly all actives have a fitted effect of over 30% in size
VACV mCherry inh: inhibitors of vaccinia virus infection (mCherry reporter signal); Vaccinia virus mCherry reporter infection, fluorescence; Potency, µM (titrated, usually from 36.5 µM), without a hit: at the top dose activity change, negative = inhibition, hits mostly inhibitors; hit rate 0.63% among 310,000; calls by dose curve; tested in A549 cells; note: nearly all actives have a fitted effect of over 35% in size
Active calls of the source: *; i = inactive; ? = inconclusive; . = no result shown; [ ] = remark or other dose. Unless noted, calls come from the whole dose curve; as a rule, active = well fitted curve in the direction sought with a large enough effect; inconclusive = small, poorly fitted or top-dose-only effect, or another doubt; inactive = no such curve, though single readings can be large; an effect the other way counts as inactive or inconclusive. Unless noted, % is set by controls: 0 for no effect and ±100 for the full control effect; potency is the fitted concentration of half-maximal effect.

SMILES	Pf growth 48h	Pf growth 96h	AMA1-RON2 inh	VACV Venus inh	VACV mCherry inh
CC(C)CC(NC(=O)C1CCC(=O)N1C(=O)OCc1ccccc1)C(=O)NC(Cc1ccccc1)C(N)=O (centres undefined)	10µM*	7%	-13%	5%	-17%
CCOC(=O)c1c(NC(=S)Nc2ccc(OCC)cc2)sc2c1CCN(C)C2	8.3µM*	3.7µM*	-3%	-4%	-15%
CC(=O)c1c(C)[nH]c(C(=O)OCC(=O)Nc2ccc(Cl)c(S(=O)(=O)N(C)C)c2)c1C	1.2µM*	6.6µM*	-5%	.	.
Cc1ccc2nc(NNC(=O)c3ccc(S(=O)(=O)N4CCc5ccccc5C4)cc3)sc2c1	1.9µM*	2.9µM*	56%	?	?
COc1ccccc1N1CCN(S(=O)(=O)c2cc(C)sc2C)CC1	.	4.7µM*	-3%	9%	?
CCNC(=S)NNC(=O)CCc1nc2cc(Cl)ccc2n(Cc2ccccc2)c1=O	?	5.9µM*	50%	0%	0%
CCCNC(=S)N1CCN(c2nc(-c3ccc(C)cc3)cs2)CC1	-4%	?	7%	-30%	-13%
Cc1sc2ncnc(N3CCC(C(=O)Nc4ccc(Cl)cc4Cl)CC3)c2c1C	10µM*	?	-12%	-19%	-1%
O=C(Nc1ccon1)c1cc(-c2ccccc2)nc2ccccc12	7.4µM*	.	-3%	-11%	.
COc1ccc(C)cc1NC(=O)C(=O)NCCc1sc(-c2ccc(Cl)cc2)nc1C	.	.	.	-17%	-22%
O=C(CSc1nccc(=O)[nH]1)N1N=C2/C(=C/c3ccco3)CCCC2C1c1ccco1 (centres undefined)	-19%	0%	-22%	-15%	-13%
O=[N+]([O-])c1ccc2c3n([n+]([O-])c2c1)CCN=C3c1ccc(Cl)cc1	12µM*	?	20%	?	?
CCN(CC)C(=O)Cn1c(=O)n(Cc2ccc(F)cc2)c(=O)c2sccc21	9%	?	23%	-8%	i
COc1ccc(CN=C(N)N=C(N)N)cc1Cl	?	24%	11%	-25%	-25%
CCCC(=O)Nc1ccc(Sc2ccc([N+](=O)[O-])cc2)cc1	12µM*	15µM*	-12%	-28%	.
Cc1cc(OCc2cc(C(=O)N(C)CC3CCOCC3)no2)cc(C)c1Cl	-6%	?	1%	-3%[7.34 µM]	-6%[7.34 µM]
CCOc1ccc(-c2nc(CNC(=O)NC3CCCCC3)c(C)o2)cc1	.	.	.	-2%	-6%
Cc1cc(=O)[nH]c(N/N=C/c2c(C)nn(-c3ccc(F)cc3)c2Cl)n1	4.7µM*	10µM*	4%	0%	1%
Cc1ccc(C)c(NC(=O)CSc2nc3nccnc3c(=O)n2CCc2c[nH]c3ccccc23)c1	.	.	.	-9%	-12%
Cc1ccc(-c2nc(C#N)c(NCc3ccco3)o2)cc1	84%	12µM*	-7%	1%	.
Cc1cc(C)c(S(=O)(=O)NCCc2sc(-c3cccnc3)nc2C)c(C)c1	.	.	.	0%	2%
CCN(CC)CCNC(=O)c1c(O)c2ccccc2n(Cc2ccccc2)c1=O	12µM*	4.1µM*	8%	-30%	?
COc1ccc(CCNC(=O)c2c[nH]c3ccc(F)cc3c2=O)cc1OC	12µM*	0%	0%	.	.
COCCNC(=O)Cn1nc(-c2ccccc2OC)ccc1=O	10%	66%	3%	.	.
CCN(CC)c1ccc(/C=N/N=C(c2ccccc2)c2ccccc2)c(O)c1	?	?	?	-9%	i
SMILES	Pf growth 48h	Pf growth 96h	AMA1-RON2 inh	VACV Venus inh	VACV mCherry inh
Cc1ccc(NCc2cccn2-c2nnc(N3CCC(C(=O)NCCc4ccccc4)CC3)s2)cc1	.	.	.	-20%	-26%
CN(C)c1cccc(C(=O)OCc2cc(=O)oc3cc(O)ccc23)c1	12µM*	.	-28%	6%	-3%
CCOC(=O)c1c(CSc2ccccc2)n(C)c2cc(Br)c(O)c(CN(C)C)c12	9.3µM*	?	?	-18%	-17%
CCCOC(=O)c1ccc(Nc2cc(C)nc3ncnn23)cc1	8.3µM*	-19%	16%	-3%	.
Cc1ccccc1CC(=O)OCC(=O)Nc1ccc(C)c(S(=O)(=O)N2CCCCC2)c1	10µM*	?	-7%	.	.
COc1cc(/C=C(/C#N)c2ccccc2)ccc1Oc1ccc([N+](=O)[O-])cn1	4.7µM*	0.93µM*	-3%	.	.
COc1cc(Cl)cc2c1Sc1ccccc1/C2=C/CCN(C)C	12µM*	?	?	?	-29%
COc1ccccc1NC(=S)NC(NC(=O)c1ccco1)C(Cl)(Cl)Cl (centres undefined)	?	33%	-8%	-11%	-10%
CCOC(=O)c1[nH]c(C)c(CCC(=O)O)c1C	16%	-28%	0%	-6%	.
COc1cc(=O)n2c(c1C(=O)N(C)Cc1nonc1C)CCN(C(=O)c1cccc(C)c1C)CC2	.	.	.	0%	i
COc1ccc(Cl)cc1C(=O)NCCN(C)C	.	186%	7%	.	.
Cc1ccc(NC(=O)/C=C/c2ccc([N+](=O)[O-])s2)c(C)c1	10µM*	3.3µM*	-12%	108%	-12%
C(=N\n1cnc2ccccc21)/c1cccnc1	.	-4%	-5%	.	.
CCOc1ccccc1CNC(=O)C1CCN(c2nn3cc(-c4ccc(F)cc4)nc3s2)CC1	.	.	.	-10%	-4%
Cc1c(C(=O)N(C)C)sc2c1c(=O)n(-c1ccc(F)cc1)c(=O)n2Cc1ccccc1C#N	.	.	.	4%	-4%
CCOC(=O)Cc1nnc(Nc2cccc(C)c2)c2ccccc12	-27%	-13%	2%	-10%	-18%
CCOC(=O)c1c(N)n(-c2ccc(Cl)c(Cl)c2)c2nc3ccccc3nc12	.	.	.	4%	3%
CCCCCCOc1ccc(CC(=O)O)cc1	.	.	.	-8%	-8%
CCC(=O)N1CCc2cc(S(=O)(=O)NC(C(=O)NCCc3ccccc3)C(C)C)ccc21 (centres undefined)	.	.	.	-12%	-10%
